# According to PubChem BioAssay AID1159580 (chemical genetic matrix, 2015):
# Several values for one entry are separate records, joined by “and”; a condition that tells them apart may be missing. Equal values may be shown once. Hit rate of the full screen: of about 5,500 compounds, about 2,000 (36%) were called active. Roughly 18% stayed inconclusive and do not appear here. Cut-off read from the data, not from the text of the source: active = normalized growth mostly below about 0.91 (no sharp cut-off); inconclusive = no clear call, values can overlap the other calls; inactive = mostly above about 0.92. The list shows a part of the results.
# Test: chemical genetic growth profiling, strain panel (AID 1159580);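 note: tested at 20 µM; growth read once vehicle control cultures reached saturation at 30 °C; 1 = growth at the plate median or of vehicle wells; lower values mean less growth of the strain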
# Settings: growth OD
# [1] = S. cerevisiae deletion strains, locus YAL013W, strain DEP1, stronger effect = lower value
# [2] = S. cerevisiae deletion strains, locus YBR229C, strain ROT2, stronger effect = lower value
# [3] = S. cerevisiae deletion strains, locus YDL101C, strain DUN1, stronger effect = lower value
# [4] = S. cerevisiae deletion strains, locus YDL134C, strain PPH21, stronger effect = lower value
# [5] = S. cerevisiae deletion strains, locus YDR150W, strain NUM1, stronger effect = lower value
# [6] = S. cerevisiae deletion strains, locus YEL061C, strain CIN8, stronger effect = lower value
# [7] = S. cerevisiae deletion strains, locus YGR078C, strain PAC10, stronger effect = lower value
# [8] = S. cerevisiae deletion strains, locus YGR229C, strain SMI1, stronger effect = lower value
# [9] = S. cerevisiae deletion strains, locus YHR030C, strain SLT2, stronger effect = lower value
# [10] = S. cerevisiae deletion strains, locus YHR087W, strain rtc3, stronger effect = lower value
# [11] = S. cerevisiae deletion strains, locus YJL187C, strain SWE1, stronger effect = lower value
# [12] = S. cerevisiae deletion strains, locus YJR043C, strain POL32, stronger effect = lower value
# [13] = S. cerevisiae deletion strains, locus YJR075W, strain HOC1, stronger effect = lower value
# [14] = S. cerevisiae deletion strains, locus YLR039C, strain RIC1, stronger effect = lower value
# [15] = S. cerevisiae deletion strains, locus YLR058C, strain SHM2 (second series), stronger effect = lower value
# [16] = S. cerevisiae deletion strains, locus YLR085C, strain ARP6, stronger effect = lower value
# [17] = S. cerevisiae deletion strains, locus YLR262C, strain YPT6, stronger effect = lower value
# [18] = S. cerevisiae deletion strains, locus YML094W, strain GIM5, stronger effect = lower value
# [19] = S. cerevisiae deletion strains, locus YMR219W, strain ESC1, stronger effect = lower value
# [20] = S. cerevisiae deletion strains, locus YMR263W, strain SAP30, stronger effect = lower value
# [21] = S. cerevisiae deletion strains, locus YNL153C, strain GIM3, stronger effect = lower value
# [22] = S. cerevisiae deletion strains, locus YNL298W, strain CLA4 (second series), stronger effect = lower value
# [23] = S. cerevisiae deletion strains, locus YNL322C, strain KRE1, stronger effect = lower value
# [24] = S. cerevisiae deletion strains, locus YNR030W, strain Alg12, stronger effect = lower value
# [25] = S. cerevisiae deletion strains, locus YPL055C, strain LGE1, stronger effect = lower value
# [26] = S. cerevisiae deletion strains, locus YPL241C, strain CIN2, stronger effect = lower value
# [27] = S. cerevisiae deletion strains, locus YPR135W, strain CTF4, stronger effect = lower value
smiles,measurement,setting,value
N#C/C(=N/Nc1ccc(C(F)(F)F)cc1)C(=O)C1CC1,normalized growth,[1],0.942 (inactive)
same,normalized growth,"S. cerevisiae deletion strains, locus YAR019C, strain CDC15, stronger effect = lower value",0.952 (inactive)
same,normalized growth,"S. cerevisiae deletion strains, locus YBL105C, strain PKC1, stronger effect = lower value",0.947 (inactive)
same,normalized growth,"S. cerevisiae deletion strains, locus YBR135W, strain CKS1, stronger effect = lower value",0.941 (inactive)
same,normalized growth,"S. cerevisiae deletion strains, locus YBR136W, strain MEC1, stronger effect = lower value",0.942 (inactive)
same,normalized growth,"S. cerevisiae deletion strains, locus YBR160W, strain CDC28, stronger effect = lower value",0.942 (inactive)
same,normalized growth,[2],0.96 (inactive)
same,normalized growth,"S. cerevisiae deletion strains, locus YCL061C, strain MRC1, stronger effect = lower value",0.978 (inactive)
same,normalized growth,"S. cerevisiae deletion strains, locus YDL017W, strain CDC7, stronger effect = lower value",0.953 (inactive)
same,normalized growth,"S. cerevisiae deletion strains, locus YDL028C, strain MPS1, stronger effect = lower value",0.938 (inactive)
same,normalized growth,[3],0.976 (inactive) and 0.966 (inactive)
same,normalized growth,"S. cerevisiae deletion strains, locus YDL108W, strain KIN28, stronger effect = lower value",0.937 (inactive)
same,normalized growth,"S. cerevisiae deletion strains, locus YDL132W, strain cdc53, stronger effect = lower value",0.937 (inactive)
same,normalized growth,[4],0.791 (active)
same,normalized growth,"S. cerevisiae deletion strains, locus YDL214C, strain PRR2, stronger effect = lower value",0.904 (inactive)
same,normalized growth,"S. cerevisiae deletion strains, locus YDR052C, strain DBF4, stronger effect = lower value",0.953 (inactive)
same,normalized growth,"S. cerevisiae deletion strains, locus YDR054C, strain cdc34, stronger effect = lower value",0.95 (inactive)
same,normalized growth,[5],0.928 (inactive)
same,normalized growth,"S. cerevisiae deletion strains, locus YDR226W, strain ADK1, stronger effect = lower value",0.97 (inactive)
same,normalized growth,"S. cerevisiae deletion strains, locus YDR477W, strain SNF1, stronger effect = lower value",0.932 (inactive)
same,normalized growth,[6],0.857 (active)
same,normalized growth,"S. cerevisiae deletion strains, locus YER123W, strain YCK3, stronger effect = lower value",0.88 (inactive)
same,normalized growth,"S. cerevisiae deletion strains, locus YER133W, strain GLC7, stronger effect = lower value",0.93 (inactive)
same,normalized growth,"S. cerevisiae deletion strains, locus YFL009W, strain cdc4, stronger effect = lower value",0.942 (inactive)
same,normalized growth,"S. cerevisiae deletion strains, locus YFL029C, strain CAK1, stronger effect = lower value",0.945 (inactive)
same,normalized growth,"S. cerevisiae deletion strains, locus YFR003C, strain YPI1, stronger effect = lower value",0.95 (inactive)
same,normalized growth,"S. cerevisiae deletion strains, locus YFR019W, strain FAB1, stronger effect = lower value",0.92 (inactive)
same,normalized growth,"S. cerevisiae deletion strains, locus YFR028C, strain CDC14, stronger effect = lower value",0.964 (inactive)
same,normalized growth,"S. cerevisiae deletion strains, locus YGR040W, strain KSS1, stronger effect = lower value",0.905 (inactive)
same,normalized growth,"S. cerevisiae deletion strains, locus YGR052W, strain FMP48, stronger effect = lower value",0.922 (inactive)
same,normalized growth,[7],0.957 (inactive)
same,normalized growth,"S. cerevisiae deletion strains, locus YGR092W, strain DBF2, stronger effect = lower value",0.855 (inactive)
same,normalized growth,[8],0.948 (inactive)
same,normalized growth,[9],0.482 (active) and 1.02 (inactive)
same,normalized growth,"S. cerevisiae deletion strains, locus YHR079C, strain IRE1, stronger effect = lower value",0.958 (inactive)
same,normalized growth,"S. cerevisiae deletion strains, locus YHR082C, strain KSP1, stronger effect = lower value",0.989 (inactive)
same,normalized growth,[10],0.951 (inactive)
same,normalized growth,"S. cerevisiae deletion strains, locus YHR205W, strain SCH9, stronger effect = lower value",0.889 (inactive)
same,normalized growth,"S. cerevisiae deletion strains, locus YIL147C, strain SLN1, stronger effect = lower value",0.941 (inactive)
same,normalized growth,"S. cerevisiae deletion strains, locus YJL095W, strain BCK1, stronger effect = lower value",0.913 (inactive)
same,normalized growth,"S. cerevisiae deletion strains, locus YJL128C, strain PBS2, stronger effect = lower value",0.924 (inactive)
same,normalized growth,"S. cerevisiae deletion strains, locus YJL157C, strain FAR1, stronger effect = lower value",0.94 (inactive)
same,normalized growth,[11],0.98 (inactive)
same,normalized growth,"S. cerevisiae deletion strains, locus YJR016C, strain ILV3, stronger effect = lower value",0.931 (inactive)
same,normalized growth,[12],0.952 (inactive)
same,normalized growth,"S. cerevisiae deletion strains, locus YJR066W, strain TOR1 (second series), stronger effect = lower value",0.897 (inactive)
same,normalized growth,"S. cerevisiae deletion strains, locus YJR066W, strain TOR1, stronger effect = lower value",0.997 (inactive)
same,normalized growth,[13],0.975 (inactive)
same,normalized growth,"S. cerevisiae deletion strains, locus YKL048C, strain ELM1, stronger effect = lower value",0.928 (inactive)
same,normalized growth,"S. cerevisiae deletion strains, locus YKL067W, strain YNK1, stronger effect = lower value",0.904 (inactive)
same,normalized growth,"S. cerevisiae deletion strains, locus YKL101W, strain HSL1, stronger effect = lower value",0.874 (inactive)
same,normalized growth,"S. cerevisiae deletion strains, locus YKL193C, strain SDS22, stronger effect = lower value",0.943 (inactive)
same,normalized growth,"S. cerevisiae deletion strains, locus YKL203C, strain TOR2, stronger effect = lower value",0.996 (inactive)
same,normalized growth,[14],0.565 (active)
same,normalized growth,[15],0.975 (inactive)
same,normalized growth,[16],0.503 (active)
same,normalized growth,"S. cerevisiae deletion strains, locus YLR113W, strain HOG1, stronger effect = lower value",0.835 (active)
same,normalized growth,"S. cerevisiae deletion strains, locus YLR133W, strain CKI1, stronger effect = lower value",0.909 (inactive)
same,normalized growth,[17],0.68 (active)
same,normalized growth,"S. cerevisiae deletion strains, locus YLR403W, strain SFP1, stronger effect = lower value",0.898 (inactive)
same,normalized growth,"S. cerevisiae deletion strains, locus YML070W, strain DAK1, stronger effect = lower value",0.895 (inactive)
same,normalized growth,[18],0.841 (active)
same,normalized growth,"S. cerevisiae deletion strains, locus YMR001C, strain CDC5, stronger effect = lower value",0.95 (inactive)
same,normalized growth,"S. cerevisiae deletion strains, locus YMR205C, strain PFK2 (second series), stronger effect = lower value",0.917 (inactive)
same,normalized growth,[19],0.986 (inactive)
same,normalized growth,[20],0.956 (inactive)
same,normalized growth,"S. cerevisiae deletion strains, locus YMR277W, strain FCP1, stronger effect = lower value",0.937 (inactive)
same,normalized growth,"S. cerevisiae deletion strains, locus YMR307W, strain GAS1, stronger effect = lower value",0.535 (active)
same,normalized growth,"S. cerevisiae deletion strains, locus YNL006W, strain LST8, stronger effect = lower value",0.947 (inactive)
same,normalized growth,"S. cerevisiae deletion strains, locus YNL020C, strain ARK1, stronger effect = lower value",0.914 (inactive)
same,normalized growth,"S. cerevisiae deletion strains, locus YNL128W, strain TEP1, stronger effect = lower value",0.956 (inactive)
same,normalized growth,[21],0.981 (inactive)
same,normalized growth,"S. cerevisiae deletion strains, locus YNL161W, strain CBK1, stronger effect = lower value",0.949 (inactive)
same,normalized growth,"S. cerevisiae deletion strains, locus YNL183C, strain NPR1, stronger effect = lower value",0.941 (inactive)
same,normalized growth,"S. cerevisiae deletion strains, locus YNL207W, strain RIO2, stronger effect = lower value",0.95 (inactive)
same,normalized growth,"S. cerevisiae deletion strains, locus YNL222W, strain SSU72, stronger effect = lower value",0.947 (inactive)
same,normalized growth,[22],0.842 (inactive)
same,normalized growth,"S. cerevisiae deletion strains, locus YNL307C, strain MCK1 (second series), stronger effect = lower value",0.905 (inactive)
same,normalized growth,[23],0.981 (inactive)
same,normalized growth,[24],0.773 (active)
same,normalized growth,"S. cerevisiae deletion strains, locus YOL078W, strain AVO1, stronger effect = lower value",0.936 (inactive)
same,normalized growth,"S. cerevisiae deletion strains, locus YOL136C, strain PFK27, stronger effect = lower value",0.866 (inactive)
same,normalized growth,"S. cerevisiae deletion strains, locus YOR061W, strain CKA2, stronger effect = lower value",0.926 (inactive)
same,normalized growth,"S. cerevisiae deletion strains, locus YOR119C, strain RIO1, stronger effect = lower value",0.973 (inactive)
same,normalized growth,"S. cerevisiae deletion strains, locus YOR231W, strain MKK1, stronger effect = lower value",0.89 (inactive)
same,normalized growth,"S. cerevisiae deletion strains, locus YOR329C, strain SCD5, stronger effect = lower value",0.958 (inactive)
same,normalized growth,"S. cerevisiae deletion strains, locus YPL031C, strain PHO85, stronger effect = lower value",0.922 (inactive)
same,normalized growth,[25],0.83 (inactive)
same,normalized growth,"S. cerevisiae deletion strains, locus YPL153C, strain RAD53, stronger effect = lower value",0.929 (inactive)
same,normalized growth,"S. cerevisiae deletion strains, locus YPL204W, strain HRR25, stronger effect = lower value",0.894 (inactive)
same,normalized growth,"S. cerevisiae deletion strains, locus YPL209C, strain IPL1, stronger effect = lower value",0.955 (inactive)
same,normalized growth,[26],0.76 (active)
same,normalized growth,"S. cerevisiae deletion strains, locus YPL256C, strain CLN2, stronger effect = lower value",0.977 (inactive)
same,normalized growth,"S. cerevisiae deletion strains, locus YPR025C, strain CCL1, stronger effect = lower value",0.95 (inactive)
same,normalized growth,"S. cerevisiae deletion strains, locus YPR106W, strain ISR1, stronger effect = lower value",0.951 (inactive)
same,normalized growth,"S. cerevisiae deletion strains, locus YPR111W, strain DBF20, stronger effect = lower value",0.912 (inactive)
same,normalized growth,[27],0.829 (inactive)
same,normalized growth,"S. cerevisiae deletion strains, strain NNK1, stronger effect = lower value",0.971 (inactive)
same,normalized growth,"S. cerevisiae deletion strains, strain TSCII, stronger effect = lower value",0.947 (inactive)
same,normalized growth,"S. cerevisiae strains, strain wild type, stronger effect = lower value",0.943 (inactive)
CC(=O)CC(C)=Nc1ccc(C(F)(F)F)cc1,normalized growth,[1],0.989 (inactive)
same,normalized growth,[2],0.991 (inactive)
same,normalized growth,[3],0.994 (inactive)
same,normalized growth,[4],1.03 (inactive)
same,normalized growth,[5],0.908 (inactive)
same,normalized growth,[6],1.01 (inactive)
same,normalized growth,[7],0.981 (inactive)
same,normalized growth,[8],1.02 (inactive)
same,normalized growth,[9],1.08 (inactive)
same,normalized growth,[10],0.971 (inactive)
same,normalized growth,[11],0.995 (inactive)
same,normalized growth,[12],1.01 (inactive)
same,normalized growth,[13],1.05 (inactive)
same,normalized growth,[14],1.05 (inactive)
same,normalized growth,[15],1 (inactive)
same,normalized growth,[16],1.03 (inactive)
same,normalized growth,[17],1.04 (inactive)
same,normalized growth,[18],0.993 (inactive)
same,normalized growth,[19],1 (inactive)
same,normalized growth,[20],1.05 (inactive)
same,normalized growth,[21],0.985 (inactive)
same,normalized growth,[22],1.05 (inactive)
same,normalized growth,[23],1 (inactive)
same,normalized growth,[24],1.02 (inactive)
same,normalized growth,[25],0.939 (inactive)
same,normalized growth,[26],1.08 (inactive)
same,normalized growth,[27],0.969 (inactive)
